This is part of a sample that, as a whole, favours compounds with a hit. Of some 83,000 tested, about 20% had one in any assay.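 How to read the values: 0–100, growth inhibition (40 = 60% inhibited); 0, no net growth; -100 to 0, cell death (-40 = 40% of starting cells died; -100 = all dead).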 Activity calls are given as the source filed them. The calls were made as follows: active = growth percent below 10; inactive = the rest.
These compounds were tested on HL-60(TB) leukemia (assay: NCI-60 one-dose screen, 48 h (100 = growth as untreated, 0 = no growth, -100 = all killed)). Conditions: 10 µM unless noted.
For `CC[C@H](CC[C@@H](C)[C@H]1CC[C@H]2[C@@H]3/C(=C/c4cccnc4)C(=O)C4=CC(=O)CC[C@]4(C)[C@H]3CC[C@]12C)C(C)C`, the growth was 64.6% (inactive). With `CC(C)C(=O)Nc1ncc(C(=O)NCCN(Cc2ccccc2)C(=O)c2ccc(S(=O)(=O)Nc3ccccc3)cc2)s1` the growth was 107% (inactive). `CCOC(=O)CCC(NC(=O)c1ccc(N)cc1)C(=O)OCC` (configuration not stated) was tested, and the growth was 102% (inactive). With `COc1ccc(NC(=S)NNc2ccc(-c3ccc(OC)c(OC)c3)nn2)cc1` the growth was 98.9% (inactive). With `CCOC(=O)c1c(-c2ccc(Cl)cc2)c(C#N)c(=O)n(-c2ccccc2CC)c1N` the growth was 144% (inactive). `C=C1C(=O)O[C@H]2[C@H]1CC/C(COC(=O)N[C@H](Cc1c[nH]c3ccccc13)C(=O)OC)=C\CC[C@@]1(C)O[C@@H]21` was tested, and the growth was -58% (active). `O=C(O/C(=C/c1ccccc1)C(F)(F)F)c1ccccc1` was tested, and the growth was 32.3% (inactive). `Cc1ccc(-c2csc(NC(=O)c3ccccc3CN3C(=O)c4ccccc4C3=O)n2)cc1` was tested, and the growth was 95.3% (inactive). `Cc1nc2sc(C(=O)Nc3ccccn3)c(N)c2cc1C(C)O` (configuration not stated) was tested, and the growth was 34.1% (inactive). With `CC1(COc2ccc3c(c2)ncn3-c2ccc3cccc(N4CCC(N)CC4)c3n2)COC1` the growth was -46.9% (active). In the case of `COc1ccc(C2C3(C#N)C(N)=NC(=C(C#N)C#N)C23C#N)cc1OC` (configuration not stated), the growth is reported as 107% (inactive). For `Cc1cc(C)nc(NS(=O)(=O)c2ccc(Nc3ccc4c5c(n(CCCN(C)C)c(=O)c4c3)-c3ccccc3C5=O)cc2)n1`, the growth was 70.6% (inactive). With `CCCCCCCC/C=C/CCCCCCCC1=NC(C)(C)CN1C(C)C` the growth was -65.6% (active). For `CC(C)(C)CC(C)(C)Nc1c(-c2ccc(-c3ccccc3)cc2)nc2cnccn12`, the growth was 92.9% (inactive). With `O=C1NC(=O)C(Cc2ccc(OCc3ccc(-c4ccc(Cl)cc4Cl)cc3)cc2)S1` (configuration not stated) the growth was 56.9% (inactive). With `Nc1cc2c(cc1Cl)-c1ccc([N+](=O)[O-])cc1/C2=N\O` the growth was 89.5% (inactive). In the case of `CCCCCCCCCCCCCCCCCC1=NCCN1CCOC1=C(Cl)C(=O)c2ccccc2C1=O`, the growth is reported as 70.1% (inactive). For `COc1ccc(-n2c(SCc3cc(OC)c(OC)c(OC)c3)nc3ccc(C)cc3c2=O)cc1`, the growth was 31.1% (inactive). With `Cc1cc(N(CCOS(C)(=O)=O)CCOS(C)(=O)=O)ccc1C=Nc1ccc(-c2nc(Cc3ccccc3)sc2C)cc1` the growth was 4.95% (active). `N#C/C(=C\c1ccc(Br)cc1)n1nnc2c(F)cccc21` was tested, and the growth was 0.171% (active). `C/C(=N/NC(=O)c1sc(=S)n(C)c1N)c1cc2cc(Cl)ccc2o1` was tested, and the growth was 113% (inactive). For `CCCCCCCCCCOC(c1ccccc1)c1ccccc1`, the growth was 81.4% (inactive). In the case of `C#Cc1cccc(NC(=O)C2CCCCN2C(=O)CCl)c1` (configuration not stated), the growth is reported as -31.6% [8.25 µM] (active). `CCOC(=O)c1ccc(NC(=O)CCCN(CC)CC)cc1` was tested, and the growth was 100% (inactive). In the case of `COc1cc(C2=Nc3c/c(=C\c4c(O)[nH]c5ccc(Cl)cc45)ccc3=N2)cc(OC)c1OC`, the growth is reported as 11.8% (inactive). With `C[C@H]1[C@H](C)CC[C@]2(C(=O)OCCCC[P+](c3ccccc3)(c3ccccc3)c3ccccc3)CC[C@]3(C)C(=CC[C@@H]4[C@@]5(C)CC[C@H](OC(=O)C(Cl)Cl)C(C)(C)[C@@H]5CC[C@]43C)[C@H]12` the growth was -54.3% (active). For `O=C1/C(=C/c2ccccc2Br)COc2ccc(O)cc21`, the growth was 17.1% (inactive).

— PubChem BioAssay (NCI)
